Consider `O=C(O)/C=C/C(=O)O.OCCCNc1nccc(-c2c(-c3ccc(F)cc3)nn3cc(C(F)(F)F)ccc23)n1` [GW569293E], for which the Kinases covered entry in the assay on NLK is on record as “NLK”.
In the case of `COc1cc2nccc(Nc3ccc(OCc4ccc(NC(C)=O)cc4)cc3)c2cc1OC` [GW440135], in the assay on PDGFRA, the Kinases covered result is listed as “PDGFRA”.
For `Cc1ccc(-c2cc(-c3c[nH]nc3-c3ccccn3)ccn2)cc1` [GW684088], in the assay on MINK1, the Kinases covered entry is on record as “MINK1”.
As to `COc1cc2ncnc(Nc3ccc(F)c(Cl)c3)c2cc1O[C@H]1CC[C@H](N)CC1` [BIBW3133BS], the Kinases covered entry with MKNK1 was “MKNK1”.
As for `O=C(Nc1ccccc1)Nc1cccc(Oc2ccc3nccn3n2)c1` [TPKI-39], the Kinases covered result in the assay with PDGFRA is given as “PDGFRA”.
On to `CC(=O)c1cccc(NC(=O)NC2CCN(c3ccnc(Nc4ccc(F)cc4)n3)C2)c1` (stereo not drawn) [GSK1379710], for which, in the assay on NTRK3, the Kinases covered result is listed as “NTRK3”.
As for `Nc1ncnc2occ(-c3ccc(NC(=O)Nc4cc(C(F)(F)F)ccc4F)cc3)c12` [GW770249X], the Kinases covered entry is recorded as “MUSK” with MUSK, “NTRK1” with NTRK1 and “PDGFRA” in the assay with PDGFRA.
As to `CCn1c(-c2nonc2N)nc2cncc(CNC3CCNCC3)c21` [SB-747651A], the Kinases covered result with MSK1 is listed as “MSK1”.
With `Fc1ccc(-c2nn3ccccc3c2-c2ccncc2)cc1` [GW434756X], the Kinases covered entry in the assay on NLK is recorded as “NLK”.
Regarding `CNc1nc(Nc2ccc(C(=O)N3CCOCC3)cc2OC)nc2[nH]cc(Cl)c12` [JH-II-127], in the assay on MLCK, the Kinases covered result is reported as “MLCK”.
For `COc1cc2ncn(-c3cc(O[C@H](C)c4ccccc4Cl)c(C(N)=O)s3)c2cc1OC` [GSK237701A], the Kinases covered entry in the assay with NEK9 is “NEK9”; in the assay with PDGFRA, “PDGFRA”.
`C[C@@H](Oc1cc(-n2cnc3ccc(CN4CCN(C)CC4)cc32)sc1C(N)=O)c1ccccc1C(F)(F)F` [GSK461364]: the Kinases covered result in the assay on NEK2 was “NEK2”.
As to `COc1ccccc1-c1cc(/C=C2\C(=O)Nc3ncc(Br)cc32)cc(Br)c1O` [GW442130X], the Kinases covered result is on record as “NTRK1” in the assay with NTRK1 and “NTRK3” in the assay on NTRK3.
Turning to `C[C@@H]1CCNC(=O)c2cc3ccc(C(=O)Nc4nc5ccccc5n4CCCN(C)C)cc3n21` [BI00645435], the Kinases covered entry in the assay with NUAK2 is “NUAK2”.
For `CCC(=O)Nc1cccc(Oc2nc(Nc3ccc(N4CCN(C)CC4)cc3OC)ncc2Cl)c1` [WZ4003], the Kinases covered result with NUAK1 was “NUAK1”; with NUAK2, “NUAK2”.
Take `CCCc1cc(N2CCCN(C)CC2)nc2sc3c(N)ncnc3c12` [BI00604564]: the Kinases covered entry in the assay with MKNK2 is “MKNK2”.
Turning to `Cn1ccc2ncnc(Oc3ccc(NC(=O)Nc4ccccc4)cc3)c21` [TPKI-69], the Kinases covered result in the assay on PDGFRA is listed as “PDGFRA”.
In the case of `Cc1cn(-c2cc(NC(=O)c3ccc4c(c3)CN(c3cncnc3)C[C@@H]4C)cc(C(F)(F)F)c2)cn1` [D2202-1], the Kinases covered entry is “NTRK1” with NTRK1 and “NTRK2” with NTRK2.
Regarding `CC(C)C(=O)N[C@@H]1CCN(C(=O)Nc2nc3c(s2)-c2nc(-c4ccccc4Cl)ncc2CC3)C1` [BI00047804], the results for the Kinases covered entry in the assay with NEK3 and in the assay with NEK5 were “NEK3” and “NEK5”, respectively.
Turning to `Cc1nc(Nc2cnn(C3CCNCC3)c2)nc2c1N(C)C(=O)c1cc3ccccc3cc1N2C` [HTH-01-015], the Kinases covered entry in the assay on NUAK1 is listed as “NUAK1”.
As for `CNC(=O)c1c(F)cccc1Nc1nc(Nc2cc3c(cc2OC)CCN3C(=O)CN(C)C)nc2[nH]ccc12` [GSK1838705], the Kinases covered result in the assay on MYLK is recorded as “MYLK”.
In the case of `COc1ccc(-c2cc3c(C)nc(N)nc3n([C@H]3CC[C@H](O)CC3)c2=O)cn1` [PFE-PKIS 40], the Kinases covered entry with MTOR is “MTOR”.
For `Cc1cnc(N)c(/C=C/c2cncc(C(=O)NCCc3ccc(Cl)cc3Cl)c2)c1` [GSK190937], the Kinases covered result in the assay with PDGFRA is given as “PDGFRA”.
In the case of `COc1ccc(-c2cc3c(C)nc(N)nc3n([C@H]3CC[C@H](OCCO)CC3)c2=O)cn1` [PFE-PKIS 29], the Kinases covered result in the assay with MTOR is “MTOR”.
Take `CN1C(=O)c2ccccc2N(C)c2nc(Nc3cnn(C4CCNCC4)c3)ncc21` [XMD-17-51]: the Kinases covered result with NUAK1 is “NUAK1”.
On to `CCOc1ccc2c(-c3ccnc(Nc4cc(OC)cc(C(F)(F)F)c4)n3)cnn2n1` [GW807982X], for which the Kinases covered entry with NEK6 is listed as “NEK6”.
With `O=C(Nc1n[nH]c2cc(-c3cccc(F)c3)ccc12)C1CC1` [SB-735464], the Kinases covered entry in the assay on NLK was “NLK”.
`C[C@@H](Oc1cc(-n2cnc3ccc(OC4CCN(C)CC4)cc32)sc1C(N)=O)c1ccccc1Cl` [GSK579289A]: the Kinases covered entry in the assay on NEK2 is reported as “NEK2”; in the assay with NEK9, “NEK9”.

The values above are taken from PMC7826789 (International Journal of Molecular Sciences, 2021).
